# p53 reactivator: mutant p53 re-activation in reporter cells | hit rate 0.063% among 320,000 | AID 504706 | Potency, µM (top dose mostly 92.2 µM), for the others: at the highest dose activity change, positive = activation, most hits filed as activators | H1299 p53-A138V BP100-luciferase reporter, luminescence, 24 h; further: potency means the concentration at half of the fitted maximal effect; % of control where 0% means no effect; nearly all actives have a fitted effect of over 45% in size
#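 H1299 (p53-null), stable ts p53-A138V + BP100-Luc; 1000 cells/well, Opti-MEM/10% FBS; cpd 4 pt, 1:5; 24 h, 37 deg C, 5% CO2; detection reagent 10 min RT; luminescence.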
# gsp agonist: activates gsp, the McCune-Albright syndrome mutation; Potency, µM (top dose mostly 76.9 µM), for the others: at the highest dose activation (cAMP increase), hits mostly activators; AID 624287; gsp mutant cells, cAMP HTRF, 30 min; hit rate 0.13% among 340,000; active means well fitted activation curve with a large enough effect; inconclusive means small, poorly fitted or top-dose-only effect, or another doubt; inactive means no such curve, though single readings can be large or run the other way; cell line not stated here;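 further: phosphodiesterase inhibitor Ro 20-1724 added with compounds to block cAMP breakdown; potency means the concentration at half of the fitted maximal effect; nearly all actives have a fitted effect of over 60% in size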
#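 Cells stably selected in G418 were plated at 2000/well, grown 16-24 hr, then given compounds in DMSO with the PDE inhibitor […] (300 uM solution added) for 30 min at 37C; cAMP was read by HTRF.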
# RXFP1 ag: RXFP1 (human) receptor agonism; HEK293T-RXFP1 cAMP TR-FRET, 30 min; response scale: percent of porcine relaxin response, buffer zero; hit rate 0.3% among 370,000; AID 2676; Potency, µM (doses to about 57.5 µM), inactives show at the top dose activation, most hits filed as activators; Q9HBX9; further: potency means the concentration at half of the fitted maximal effect; on the % scale 0 is the no-effect control and ±100 the full control effect; nearly all actives have a fitted effect of over 60% in size
#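 cAMP rise read by TR-FRET after 30 min, 37C compound exposure (up to 58 uM) in RXFP1-transfected HEK293 cells with Ro 20174 present. EC50 from Hill-equation fits, with 29 nM porcine relaxin as 100% and buffer as basal.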
# gsp antag: gsp mutant antagonism | gsp-mutant cells, cAMP HTRF, 30 min | Potency, µM (series often up to 76.9 µM), for the others: at the highest dose activity change, negative = inhibition, actives largely listed as inhibitors | hit rate 0.4% among 340,000 | AID 624288; calls by dose curve; cell line not stated here;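 further: intracellular cAMP measured with PDE inhibitor Ro 20-1724 present during compound exposure; potency means the concentration at half of the fitted maximal effect; on the % scale 0 is the no-effect control and ±100 the full control effect; nearly all actives have a fitted effect of over 65% in size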
#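 Cells, 2000/well, grown 16–24 h in DMEM 10% FBS with 0.5 mg/ml G418, then compounds plus […] (300 uM addition stock), 30 min at 37C. cAMP read by HTRF (cAMP-d2 and anti-cAMP antibody-K in lysis buffer) after 30 min RT.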
# Tb PFK inh-1: T. brucei PFK enzyme inhibition. T. brucei PFK, ADP-Glo luminescence. Potency, µM (titrated, usually from 57.5 µM), for the others: at the highest dose activity, negative = inhibition, usual class: inhibitors. hit rate 0.17% among 330,000. AID 485367;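 further: potency means the concentration at half of the fitted maximal effect; 0% = uninhibited 1x PFK enzyme wells and -100% = no-enzyme wells; nearly all actives have a fitted effect of over 60% in size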
# Target sequence (O15648 whole entry, looked up): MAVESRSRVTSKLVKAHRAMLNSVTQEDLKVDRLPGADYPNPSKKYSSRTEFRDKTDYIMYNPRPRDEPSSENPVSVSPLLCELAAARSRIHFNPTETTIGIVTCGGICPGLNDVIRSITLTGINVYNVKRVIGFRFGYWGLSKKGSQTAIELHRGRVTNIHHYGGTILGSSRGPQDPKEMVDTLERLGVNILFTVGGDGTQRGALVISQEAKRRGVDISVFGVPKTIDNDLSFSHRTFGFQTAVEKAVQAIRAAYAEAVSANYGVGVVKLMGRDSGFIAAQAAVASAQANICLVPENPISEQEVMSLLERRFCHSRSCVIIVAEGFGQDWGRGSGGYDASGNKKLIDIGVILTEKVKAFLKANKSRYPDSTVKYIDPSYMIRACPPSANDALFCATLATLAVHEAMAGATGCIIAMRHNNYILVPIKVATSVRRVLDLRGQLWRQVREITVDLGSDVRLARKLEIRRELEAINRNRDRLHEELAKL
#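 1.25 nM PFK with 0.5 mM F6P and 0.1 mM ATP in 0.1 M TEA pH 8.0, 5 mM MgCl2, incubated 45 min at room temperature; ADP measured by ADP-Glo luminescence; compounds titrated up to 57 uM.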
# RXFP1 antag: RXFP1 (human) relaxin receptor antagonism; HEK293-RXFP1, relaxin-stimulated cAMP HTRF, 30 min; hits give low values; activity change, negative = inhibition, % at 57.5 µM; hit rate 0.59% among 350,000; Q9HBX9;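 active means activity change of -60% or lower, but not beyond a set lower limit; inconclusive means change between -60% and -40%, or beyond the set limit; inactive means change above -40%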; further: on the % scale 0 is the no-effect control and ±100 the full control effect
# Tb PFK KinaseGlo: Tb phosphofructokinase inhibition, orthogonal luminescence; Tb PFK enzyme, ATP depletion, Kinase-Glo Plus luminescence; shares compounds with Tb PFK inh-1; Potency, µM (highest dose often 57.5 µM), for inactives: at the highest dose inhibition; hit rate 47% among 1,100; calls by dose curve; further: potency means the concentration at half of the fitted maximal effect; nearly all actives have a fitted effect of over 60% in size
# Tb PFK inh-2: validation of T. brucei phosphofructokinase inhibitors. shares compounds with Tb PFK inh-1. purified T. brucei PFK, ADP-Glo luminescence, 45 min. Potency, µM (titrated, usually from 57.5 µM), for inactives: at the top dose activity change, negative = inhibition, most hits filed as inhibitors. hit rate 41% among 1,100. AID 504637;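 further: potency means the concentration at half of the fitted maximal effect; plate controls were full PFK enzyme control for no effect and no enzyme control for full effect; nearly all actives have a fitted effect of over 60% in size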
# The depositor's hits bear a star; ? = inconclusive; / = no result shown; [ ] = another dose, or the depositor's remark. Hits are enriched below; roughly 1.1% of the tested compounds scored in any of these assays. Unless noted, the call rests on the fitted dose curve; in most records, active means well fitted curve in the direction sought with a large enough effect; inconclusive means small, poorly fitted or top-dose-only effect, or another doubt; inactive means no such curve, though single readings can be large; an effect the other way counts as inactive or inconclusive.
SMILES,p53 reactivator,gsp agonist,RXFP1 ag,gsp antag,Tb PFK inh-1,RXFP1 antag,Tb PFK KinaseGlo,Tb PFK inh-2
Cc1cc(C)c(NC(=S)NCC2CCN(C(C)c3ccccc3)C2)c(C)c1 (stereo not given),24%,24%,3%,8%,?,-28,7.6µM*,15µM*
CNc1cccccc1=S,?,-80%,3%,0%,12µM*,4,?,?
Cc1nn(C)cc1/C=N\NC(=O)c1ccc(Cn2cc(Cl)cn2)cc1,7%,1%[15.4 µM],1%,-7%,27µM*,-5,9.5µM*,?
CCn1c(C)nc2cc(C(=O)N/N=C/c3ccc(O)c(O)c3O)ccc21,-9%,-4%[15.4 µM],3%,-9%,?,2,?,?
Cc1c(-c2ccc(Cl)cc2)oc(=O)c2c(N)n(-c3ccccc3)nc12,5%,-28%,?,-14%,?,2,?,?
Cc1ccc(C)c(NC(=O)CSc2nnc([C@@H](N)Cc3c[nH]c4ccccc34)o2)c1,-4%,-6%,2%,0%,-4%,2,/,/
O=C(NCc1ccc(F)cc1)C(=O)NCC1CCCN1S(=O)(=O)c1ccccc1 (stereo not given),-4%,-3%,0%,-1%,?,-9,24µM*,?
N#Cc1cccc(NC(=O)COC(=O)c2cccc(N3C(=O)c4ccccc4C3=O)c2)c1,4%,?,2%,-6%,?,-12,?,?
O=c1cc(-c2ccc(O)c(O)c2)oc2cc(O)cc(O)c12,?,/,-3%,-6%,?,/,-27%,?
COc1cc(/C=N/NC(=O)Cn2c([N+](=O)[O-])cnc2C)ccc1OC(=O)N(C)C,0%,-14%,-1%,3%,-5%,25,/,/
O=C(c1cc(-c2ccccc2)nc2ccccc12)N1CCC2(CC1)OCCO2,6%,-4%,1%,0%,-5%,-2,/,/
O=C(NNC(=O)c1ccccc1Br)c1ccc2nc[nH]c2c1,-18%,30%,0%,8%,21µM*,1,?,?
Cc1nc2ccc(Cl)cc2c(-c2ccccc2)c1C(=O)O,-9%,-1%,0%,1%,-9%,0,/,/
Nc1c(C(=O)NC2CC2)sc2nc3c(c(-c4ccco4)c12)CC/C3=C/c1ccco1,-17%,-59%,0%,-30%,6.7µM*,?,?,?
CN1CCc2nc3sc(C(=O)NC4CC4)c(N)c3cc2C1,4%,-31%,11%,-26%,8%,-7,/,/
O=P(NC1CCCCC1)(Oc1ccccc1)Oc1ccccc1,/,-16%,/,-12%,/,-18,/,/
NS(=O)(=O)c1ccc(N/N=C/c2ccc(O)c(O)c2O)c([N+](=O)[O-])c1,-5%,-3%[15.4 µM],-2%,-23%,?,?,?,?
COc1ccccc1NS(=O)(=O)c1cc(NC(=O)c2sccc2C)ccc1N1CCCC1,0%,-2%[15.4 µM],-3%,-17%,?,-34,12µM*,24µM*
Cc1cc(C)n2nc3nc(N4CCCCC4)nc(-c4ccco4)c3c2n1,2%,?,9%,-1%,?,-7,9%,-2%
Cc1cc(C)c(N=Cc2c(O)[nH]c(=O)[nH]c2=O)c(C)c1,/,-9%,0%,2%,0%,-11,/,/
CCC(=O)c1cn(Cc2ccccc2C#N)c2ccccc12,-3%,-27%,1%,-3%,-3%,11,/,/
